Measured values taken from PubChem BioAssay AID1619 (SRMLSC, 2009).
Screen size: about 220,000 compounds; about 830 (0.38%) were called active.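 The calls were made as follows: active = compound inhibiting the enzyme by more than half at any dose during confirmatory dose-response retesting; inconclusive = strong single-dose inhibitors picked by rank but not retested; inactive = the rest.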 Not all results are given here. Measured potencies and affinities stand elsewhere. Residues, ends and D or L forms follow the SMILES beside them. *: point of attachment. Boc = CC(C)(C)OC(=O)*

What follows are molecules tested against Leucine aminopeptidase (Plasmodium falciparum (isolate 3D7)) (UniProt Q8IL11) (assay: P. falciparum M17LAP inhibitors, primary screen, biochemical, fluorogenic H-Leu-NHMec substrate, 1536-well (AID 1619;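 also: plate controls were full reaction with DMSO carrier for no effect and no enzyme background for full effect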)). Details: recombinant M17LAP, H-Leu-NHMec fluorogenic kinetic assay; at 30 µM; stronger effect = higher value.
Sequence of Leucine aminopeptidase (Plasmodium falciparum (isolate 3D7)) (Q8IL11 whole entry, looked up): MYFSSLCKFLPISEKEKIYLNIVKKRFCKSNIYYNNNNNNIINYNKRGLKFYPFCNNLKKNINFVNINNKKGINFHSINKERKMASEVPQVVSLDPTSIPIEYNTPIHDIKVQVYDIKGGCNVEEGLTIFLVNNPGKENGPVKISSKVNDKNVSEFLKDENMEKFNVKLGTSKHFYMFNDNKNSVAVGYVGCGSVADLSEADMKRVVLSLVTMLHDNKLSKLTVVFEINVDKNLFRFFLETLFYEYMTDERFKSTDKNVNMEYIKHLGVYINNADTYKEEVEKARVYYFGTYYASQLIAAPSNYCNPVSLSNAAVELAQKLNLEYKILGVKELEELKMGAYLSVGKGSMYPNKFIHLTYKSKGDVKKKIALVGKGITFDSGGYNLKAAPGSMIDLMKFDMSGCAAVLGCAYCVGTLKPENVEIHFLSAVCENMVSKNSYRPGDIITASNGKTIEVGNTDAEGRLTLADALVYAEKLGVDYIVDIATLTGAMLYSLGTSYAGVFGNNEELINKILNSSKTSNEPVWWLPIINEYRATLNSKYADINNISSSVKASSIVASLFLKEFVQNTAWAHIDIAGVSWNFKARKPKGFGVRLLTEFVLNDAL

inhibition, inactive:
CC(C)c1ccc(Nc2ncccc2C(=O)O)cc1 13.8%
CC1CN(Cc2ccc(C#N)cc2Cl)CC(C)O1 (centres undefined) -2.17%
C/C(CCN1CCc2nc(-c3ccccc3)c(-c3ccccc3)cc2C1)=N\O[C@H](C)c1cn([C@H](CO)Cc2ccccc2)nn1 12.6%
Cc1oc(C)c(C(N)=O)c1C(N)=O -4.4%
COc1ccc(NC(=O)CSc2nc(O)cc(=O)[nH]2)c(OC)c1 14.7%
O=C(CSc1ncccn1)Nc1ccc(S(=O)(=O)N2CCCCC2)cc1 -1.15%
COc1ccccc1N1CCN(C(=O)CSc2nc(C)cc(=O)[nH]2)CC1 12.1%
Cc1cc(C)nc(SCC(=O)Nc2ccc(S(=O)(=O)N3CCCCC3)cc2)n1 -1.67%
Nc1nc(SCC(=O)Nc2ncc(C(F)(F)F)cc2Cl)n[nH]1 1.49%
COc1ccccc1N1CCN(C(=O)CSc2nc(N)cc(=O)[nH]2)CC1 -20.8%
O=C(CSc1ncccn1)Nc1ncc(C(F)(F)F)cc1Cl -4.61%
COc1ccccc1NC(=O)CSc1nccc(=O)[nH]1 28.1%
CC1=C(C(=O)OCc2ccccc2)C(c2ccoc2)C(C#N)=C(N)O1 (centres undefined) 5.93%
CC(NC(=O)C(=O)N/N=C\c1ccc([N+](=O)[O-])cc1)c1ccccc1 (centres undefined) 9.58%
CCOC(=O)/C(=C\c1cccnc1)C(=O)c1cc(C(C)=O)c(Nc2ccccc2)s1 -7.24%
Cc1ccc(NC(=O)COC(=O)Cc2csc(-c3ccc(Cl)cc3)n2)cc1C 5.09%
CCOC(=O)N1CCC(N(C(=O)Nc2cccc(OC)c2)C(C)CC)CC1 (centres undefined) 7.02%
CCN(CC)CCN1C(=O)C(=O)/C(=C(/O)c2ccncc2)C1c1ccccc1 (centres undefined) 45.4%
O=C(CSc1nc(-c2ccccc2)c(-c2ccccc2)o1)Nc1nnc(-c2ccccc2)s1 5.34%
CC1CCN(S(=O)(=O)c2ccc(NC(=O)Cc3ccccc3)cc2)CC1 2.2%
CCC1CCCCN1S(=O)(=O)c1ccc(NC(=O)CSc2ncccc2C(=O)O)cc1 (centres undefined) -3.83%
Nc1cc(=O)[nH]c(SCC(=O)Nc2nnc(-c3ccccc3)s2)n1 34.9%
CC(=O)N1c2ccccc2C(=O)C1N1CCCCC1 (centres undefined) 7.9%
CCn1c(SCC(=O)c2[nH]c(C)c(C(C)=O)c2C)nnc1-c1cccs1 12.2%
CC(C)CCNC(=O)C1CC(c2cccc([N+](=O)[O-])c2)=NO1 (centres undefined) 3.11%
O=C(CC12CC3CC(C1)CC(CC(=O)N1CCCC1)(C3)C2)N1CCCC1 1.98%
NC(=O)CC[C@H](NC(=O)c1ccc(F)cc1)C(=O)OCC(=O)Nc1ccc(N2CCOCC2)cc1 -1.82%
C=C(C)c1cccc(C(C)(C)NC(=O)NCc2ccncc2)c1 5.4%
Fc1ccccc1-c1[nH]ncc1-c1nnnn1-c1ccccc1 6.84%
COc1ccc(N2CCN(c3oc(-c4ccccc4OC)nc3C#N)CC2)cc1 0.71%
CCOC(=O)N1CCN(c2cc(C)c(C(C)=O)cc2F)CC1 14.4%
O=C(CN1C(=O)C2C3c4ccccc4C(c4ccccc43)C2C1=O)N1CCOCC1 (centres undefined) 4.26%
O=C(CN1C(=O)C2C3CC(C(Br)C3Br)C2C1=O)N1CCN(Cc2ccccc2)CC1 (centres undefined) -4.45%
CCCCOCCCNC(=O)CC(C)c1ccccc1 (centres undefined) 1.77%
CCCCn1c(=S)[nH]c2c(oc3ccc(Cl)cc32)c1=O 21.5%
CCOC(=O)N1CCN(C(=O)c2ccc3c(=O)n(Cc4ccc(Cl)cc4)c(=S)[nH]c3c2)CC1 -6.9%
O=C(COC(=O)/C=C/c1ccc(Cl)cc1Cl)NCCC1=CCCCC1 3.27%
O=c1cc(CSc2nnc(Nc3ccccc3)s2)nc2sccn12 24.3%
Cc1ccccc1Nc1nnc(SCc2cc(=O)n3ccsc3n2)s1 28.1%
C/C(=C\C(=O)O)C12CC3CC(CC(C3)C1)C2 11.6%
COc1ccc(NC(=O)/C=C/c2c(Cl)nc3ccccn23)cc1 -6.42%
COC(=O)[C@H](C)NC(=O)Nc1ccc(Oc2ccccc2)cc1 -1.77%
CC(C)C[C@H](NC(=O)Nc1ccc(Oc2ccccc2)cc1)C(=O)O 38.9%
CCc1ccccc1NC(=O)N[C@H](C(=O)O)C(C)CC (some centres undefined) 23.6%
CCC(C)[C@H](NC(=O)Nc1ccc(S(N)(=O)=O)cc1)C(=O)O (some centres undefined) 4.8%
CCc1c(C)sc2nc3c(C(=O)N4CCOCC4)cc(C(=O)c4ccccc4O)cn3c(=O)c12 5.44%
Cc1noc(C)c1C1(O)CCCCCCCCCCC1 0.02%
CSc1nc2ccccc2s1 13.1%
CCC1CSC(Nc2ccc(C(=O)/C=C/c3ccc(Br)cc3)cc2)=N1 (centres undefined) 15.6%
CSc1ncc(Cl)c(C(=O)Nc2nnc(SC/C=C/c3ccccc3)s2)n1 29.5%
CCSc1ncc(Cl)c(C(=O)Nc2ccccc2)n1 -6.07%
C=CCSc1nnc(NC(=O)c2ccc(Cl)nc2)s1 9.37%
CSc1ncc(Cl)c(C(=O)Nc2nnc(SC)s2)n1 13.3%
O=C(CCn1cnc2ccccc21)N/N=C/c1ccccc1O -4.46%
CCOC(=O)CSc1nc(C(C)(C)C)nc2ccccc12 -0.8%
Cc1cc(C)c2c(=O)n(CC(=O)Nc3cccc(F)c3)sc2n1 -3.07%
CC1(C(=O)Nc2nnc(SCc3ccccc3)s2)Cc2ccccc2C(=O)O1 (centres undefined) 45.4%
CC1(C(=O)Nc2nnc(C(C)(C)C)s2)Cc2ccccc2C(=O)O1 (centres undefined) 48.3%
Cc1ccc(-c2noc(CNCCCN(C)C)n2)cc1 2.07%
Cn1c(=O)c2c(SCC(=O)N3CCOCC3)nc(C3CCCCC3)nc2n(C)c1=O -15.2%
O=C(Cc1ccc(-c2ccccc2)cc1)NCc1ccccc1 -2.44%
O=C(Cc1csc(NC(=O)c2ccccc2)n1)NO 28.3%
CS(=O)(=O)N(CC(=O)N1CCOCC1)Cc1ccc(Cl)cc1 -4.28%
CCC(=O)c1ccc(-c2ccccc2)cc1 -6.48%
CN(C)CC(=O)c1ccc(-c2ccccc2)cc1 68.2%
CC(C)(C)OC(=O)N1CCCC1C(=O)NC(Cc1ccccc1)C(=O)O (stereo not drawn) (Boc-Pro-Phe-OH; configuration not given here) 9.76%
CC(C)C(NC(=O)OC(C)(C)C)C(=O)N1CCCC1C(=O)NC(Cc1ccccc1)C(N)=O (stereo not drawn) (Boc-Val-Pro-Phe-NH2; configuration not given here) 17.4%
Cc1nn(-c2ccc(F)cc2)c(Cl)c1/C=C/C(=O)OCC(=O)Nc1ccc(F)cc1F 0.75%
O=C(c1ccccc1)c1ncc(C(F)(F)F)cc1Cl -12.8%
CCCCn1c(SCC(=O)c2ccc(O)c(O)c2)nc2ccsc2c1=O 19.5%
O=C(O)CCCCCn1c(SCC(=O)N2CCCC2)nc2ccsc2c1=O 14.5%
CNc1nc(Oc2ccc(C(=O)OC)cc2)nc(SC)n1 -13.4%
Cn1cc(Cl)c(-c2n[nH]c(=S)n2-c2ccccc2)n1 8.04%
CCOC(=O)c1c(NC(=O)CSc2nc3ccccc3c(=O)n2-c2ccccc2)sc(C(C)=O)c1C -1.44%
Cc1ccc(O)c(C(=O)c2cnn(C(=O)Cc3csc(C)n3)c2)c1 -1.8%
O=C(c1cnn(C(=O)COc2ccccc2F)c1)c1cc(F)ccc1O 1.06%
O=C(Cn1cnc2ccccc2c1=O)c1ccc(Cl)cc1 1.39%
COc1ccc(N(C(=O)C(C)C)S(=O)(=O)c2ccc(Cl)cc2)cc1 -1.25%
CCn1c(COc2ccc(C)cc2)nnc1SCC(=O)NCc1ccco1 6.34%
CCOc1ccc(Nc2nc(Cc3nnc(SCC(N)=O)o3)cs2)cc1 27.7%
CCn1c(CNc2nc(-c3ccccc3)cs2)nnc1SCC(=O)NCc1ccco1 -5.1%
CCOc1ccc(Nc2nc(Cc3nnc(SCC(=O)c4ccc(C)cc4)o3)cs2)cc1 27.5%
CC(=O)/C(=N\Nc1cccc(Cl)c1)Sc1nnc(-c2ccccc2)n1-c1ccccc1 -10.1%
CCC(Oc1ccccc1)C(=O)NC1C(=O)N2C1SC(C)(C)C2C(=O)O (centres undefined) 19.9%
Cn1c(=O)c2c(nc(N3CCCCC3)n2CCNC2=NCCC2)n(C)c1=O 11.7%
O=C(Nc1ccccc1)Nc1scc2c1c(=O)oc1ccccc12 -3.24%
COc1ccc(C(=O)N2CCc3cc(OC)c(OC)cc3C2c2cccc([N+](=O)[O-])c2)cc1OC (centres undefined) -0.93%
Cc1ccc(C2C(C#N)=C3N=C(N)c4ccccc4N3C3=C2C(=O)CCC3)cc1 (centres undefined) -9.17%
Cn1c(-c2cccc3ccccc23)n[nH]c1=S -3.33%
c1ccc2c(-c3nn[nH]n3)cccc2c1 -2.27%
O=C(Oc1ccc(Br)cc1C(=S)N1CCCC1)c1ccccc1F -3.73%
CN=C1SC(CC(=O)Nc2ccc(N3CCOCC3)cc2)C(=O)N1C (centres undefined) -4.74%
CSCCC(NC(=O)c1ccc(C)o1)C(=O)O (centres undefined) -6.5%
CSCCC(NC(=O)c1cc(C)oc1C)C(=O)O (centres undefined) 5.74%
